High-throughput results deposited in PubChem by National Center for Advancing Translational Sciences (NCATS).
Luc counter: Counterscreen for Luciferase (Kinase-Glo TM) Inhibition. actives 0.28% (n = 200,000). Luciferin 4-monooxygenase (Photuris pensylvanica), Q27757. Kinase-Glo luciferase, ATP luminescence, 8 min. Potency, µM (top dose mostly 38.3 µM), inactives show top-dose activity change, negative = inhibition, hits mostly inhibitors; note: potency is the fitted concentration of half-maximal effect; % is set by controls: 0 for no effect and ±100 for the full control effect; nearly all actives have a fitted effect of over 60% in size
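Recombinant Kinase-Glo luciferase, 10 uM ATP (linear range), luciferin; imidazole pH 7.2 / KCl / MgCl2 / Tween / BSA buffer; 8 min RT; luminescence.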
gsp ag: qHTS for Agonist of gsp, the Etiologic Mutation Responsible for Fibrous Dysplasia/McCune-Albright Syndrome: qHTS; gsp mutant cells, cAMP HTRF, 30 min; Potency, µM (top dose mostly 76.9 µM), for inactives: at the top dose activation (cAMP increase), actives largely listed as activators; actives 0.13% (n = 340,000); active = well fitted activation curve with a large enough effect; inconclusive = small, poorly fitted or top-dose-only effect, or another doubt; inactive = no such curve, though single readings can be large or run the other way; cell line not stated here;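 note: phosphodiesterase inhibitor Ro 20-1724 added with compounds to block cAMP breakdown; potency is the fitted concentration of half-maximal effect; nearly all actives have a fitted effect of over 60% in size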
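Cells stably selected in G418 were plated at 2000/well, grown 16-24 hr, then given compounds in DMSO with the PDE inhibitor […] (300 uM solution added) for 30 min at 37C; cAMP was read by HTRF.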
gsp antag: qHTS for Antagonists of gsp, the Etiologic Mutation Responsible for Fibrous Dysplasia/McCune-Albright Syndrome: qHTS. gsp-mutant cells, cAMP HTRF, 30 min. Potency, µM (doses to about 76.9 µM), inactives show top-dose activity change, negative = inhibition, hits mostly inhibitors. AID 624288, 2012. actives 0.4% (n = 340,000); calls by dose curve; cell line not stated here;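 note: intracellular cAMP measured with PDE inhibitor Ro 20-1724 present during compound exposure; potency is the fitted concentration of half-maximal effect; % is set by controls: 0 for no effect and ±100 for the full control effect; nearly all actives have a fitted effect of over 65% in size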
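HTRF cAMP read-out (cAMP-d2 plus anti-cAMP antibody-K in lysis buffer, 30 min RT). Before lysis, cells are exposed to compounds with […] for 30 min at 37C in DPBS containing Ca/Mg, BSA and Tween 20.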
RXFP1 agonist: qHTS Assay for Agonists of the Relaxin Receptor RXFP1; Relaxin receptor 1 (Homo sapiens), Q9HBX9; actives 0.3% (n = 370,000); Potency, µM (titrated, usually from 57.5 µM), for the others: at the highest dose activation, hits mostly activators; HEK293T-RXFP1 cAMP TR-FRET, 30 min; response scale: percent of porcine relaxin response, buffer zero; note: potency is the fitted concentration of half-maximal effect; % is set by controls: 0 for no effect and ±100 for the full control effect; nearly all actives have a fitted effect of over 60% in size
Target sequence (Q9HBX9 whole entry, looked up): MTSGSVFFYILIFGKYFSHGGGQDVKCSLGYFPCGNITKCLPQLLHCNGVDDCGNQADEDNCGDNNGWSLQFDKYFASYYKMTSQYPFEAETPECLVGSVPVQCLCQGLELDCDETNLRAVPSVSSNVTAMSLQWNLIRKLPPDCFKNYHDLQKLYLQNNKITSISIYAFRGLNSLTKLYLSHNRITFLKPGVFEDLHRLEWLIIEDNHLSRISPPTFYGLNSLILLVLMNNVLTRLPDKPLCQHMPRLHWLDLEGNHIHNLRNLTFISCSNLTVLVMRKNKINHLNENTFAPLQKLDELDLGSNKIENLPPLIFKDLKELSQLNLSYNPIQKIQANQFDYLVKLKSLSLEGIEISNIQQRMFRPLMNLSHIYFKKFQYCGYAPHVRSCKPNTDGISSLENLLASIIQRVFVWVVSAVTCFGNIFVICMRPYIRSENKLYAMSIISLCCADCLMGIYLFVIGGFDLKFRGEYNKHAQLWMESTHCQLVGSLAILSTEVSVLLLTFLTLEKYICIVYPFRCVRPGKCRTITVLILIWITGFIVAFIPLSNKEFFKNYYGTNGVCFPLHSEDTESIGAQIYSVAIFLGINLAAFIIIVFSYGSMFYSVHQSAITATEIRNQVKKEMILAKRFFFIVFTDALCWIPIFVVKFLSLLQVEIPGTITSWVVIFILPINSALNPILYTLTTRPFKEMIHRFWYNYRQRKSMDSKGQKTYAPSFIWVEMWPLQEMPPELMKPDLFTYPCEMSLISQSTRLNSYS
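cAMP rise read by TR-FRET after 30 min, 37C compound exposure (up to 58 uM) in RXFP1-transfected HEK293 cells with Ro 20174 present. EC50 from Hill-equation fits, with 29 nM porcine relaxin as 100% and buffer as basal.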
miR-21 reporter: qHTS Assay for Modulators of miRNAs and/orActivators of miR-21; Potency, µM (series often up to 38.3 µM), inactives show at the highest dose activity change, positive = activation, actives largely listed as activators; AID 2288, 2010; HeLa miR-21 FLuc reporter, luciferase, 48 h; 340,000 tested, under 10 active;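 note: % of control where 0% means no effect; miR-21 action dims this reporter so a rising signal means less miR-21 action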
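Luminescence from a firefly luciferase reporter carrying a miR-21 binding site downstream, stably expressed under a CMV promoter in HeLa cells that make miR-21 endogenously, reports miRNA modulation after 48 h compound exposure up to approximately 40uM final.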
RXFP1 antag: qHTS Assay for Antagonists of the Relaxin Receptor RXFP1. AID 1259400, 2018. actives 0.59% (n = 350,000). Relaxin receptor 1 (Homo sapiens), Q9HBX9. HEK293-RXFP1, relaxin-stimulated cAMP HTRF, 30 min; hits give low values. activity change, negative = inhibition, % at 57.5 µM;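 active = activity change of -60% or lower, but not beyond a set lower limit; inconclusive = change between -60% and -40%, or beyond the set limit; inactive = change above -40%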; note: % is set by controls: 0 for no effect and ±100 for the full control effect
An asterisk follows results filed as active; u = inconclusive; x = no result shown; [ ] = remark or other dose. A selection: hits, their analogues and other compounds. The true share with any hit is near 1%. Unless noted, calls come from the whole dose curve; as a rule, active = well fitted curve in the direction sought with a large enough effect; inconclusive = small, poorly fitted or top-dose-only effect, or another doubt; inactive = no such curve, though single readings can be large; an effect the other way counts as inactive or inconclusive.

SMILES	Luc counter	gsp ag	gsp antag	RXFP1 agonist	miR-21 reporter	RXFP1 antag
COc1ccc(-c2csc(Nc3ccccn3)n2)cc1OC	x	-0.7%[15.4 µM]	-27.4%	-1.4%	-19.4%	-83.6*
S=c1[nH]nc(-c2ccccc2)o1	5.2%	u	-0.4%	u	-4.1%	3.3
COc1ccc2[nH]c3c(=O)n(CCCCC(=O)N4CCCC4)c(=S)[nH]c3c2c1	-8.5%	23.0%	-12.1%	3.1%	-2.8%	-106.8*
CC(=O)Oc1ccccc1C(=O)C=Cc1cccc([N+](=O)[O-])c1	x	1.1%	13.6%	x	x	-83.8*
C[C@@H]1C[C@H]2[C@@H]3CCC4=CC(=O)C=C[C@]4(C)[C@@]3(F)[C@@H](O)C[C@]2(C)[C@@]1(O)C(=O)COC(=O)c1ccncc1	x	x	x	x	x	-11.1
O=C(Cn1cc(/C=C\[N+](=O)[O-])c2ccccc21)Nc1ccccc1	x	-16.7%	14.3%	-0.3%	u	-105.2*
CC(C)=CCOc1ccc(/C=C/C(=O)c2ccc(OCC=C(C)C)cc2OCC(=O)O)cc1	-2.3%[39.9 µM]	x	x	x	x	-102.3*
Cc1cn(S(=O)(=O)c2ccc(Br)c3ccccc23)cn1	5.8%	x	x	22.4µM*	-3.9%	x
COc1ccc(NC(=O)c2ccc(-n3cncn3)c([N+](=O)[O-])c2)cc1	2.0%	-12.0%	-6.8%	3.6%	-1.7%	15.1
COC(=O)c1cccc(NC(=O)Nc2ccc(Cl)c(Cl)c2)c1	-3.0%	-1.4%	35.5µM*	0.5%	22.8%	u
COc1ccccc1C1c2ccc3ccccc3c2Oc2ncn(CCN(C)C)c(=N)c21 (stereo not drawn)	x	-19.2%[15.4 µM]	12.2%	2.0%	u	-78.5*
CCN(CC)CCN(C(=O)c1ccco1)c1nc2ccc(F)cc2s1	x	x	x	0.6%	-13.7%	-17.8
Cc1cc2oc(C(=O)Nc3ccc(S(=O)(=O)Nc4ncccn4)cc3)cc(=O)c2cc1C	x	x	x	-0.1%	1.9%	-3.1
Nc1nnc(SCC(=O)Nc2cc(S(=O)(=O)N3CCOCC3)ccc2N2CCCC2)s1	x	20.1%	9.1%	9.1%	x	7.1
O=C(O)c1ccc(NC(=S)NC(=O)C(c2ccccc2)c2ccccc2)cc1	x	u	u	2.2%	-2.3%	-27.6
CC(C)CCn1c(SCc2cccc(F)c2)nc2ccsc2c1=O	x	x	x	4.0%	-2.3%	-76.5*
COc1ccc(Cl)cc1-c1n[nH]c(=S)o1	7.0%	14.1µM*	-1.2%	6.31µM*	-0.7%	-4.5
C/C=C(/C)C(=O)OC1CC(C)(C)C[C@H]2C3=CC[C@@H]4[C@@]5(C)CCC(O[C@@H]6O[C@@H](C(=O)O)[C@@H](O)C(O[C@@H]7OC[C@H](O)[C@@H](O)[C@@H]7O[C@@H]7OC(CO)C(O)[C@@H](O)[C@@H]7O)C6O[C@@H]6OC(CO)C(O)C(O)C6O)[C@@](C)(CO)[C@@H]5CC[C@]4(C)[C@]3(C)CC(O)[C@@]12CO (stereo partly drawn)	x	x	50.1µM*	x	x	x
O=C(N/N=C/C=C/c1ccco1)c1ccccc1Cl	0.9%	u	-5.3%	1.5%	-2.1%	-81.7*
O=C(O)[C@H](O)c1ccccc1	x	x	x	x	x	5.6
COc1cccc(/C=N/Nc2nnc3c(n2)[nH]c2ccccc23)c1OC	x	15.7%	-7.1%	-0.7%	-36.6%	-60.6*
Cc1nc2nc(SCc3ccc(F)cc3Cl)nn2c(C)c1Cc1ccccc1	x	x	x	3.6%	-18.4%	u
COc1cccc(C(=O)/C=C/Nc2cc(C)ccc2O)c1	-3.5%	u	u	3.4%	-37.8%	-78.4*
CC(C)C[C@H](NC(=O)N1CCn2c1nc1ccccc12)C(=O)NC1CCCCC1	x	38.1%	10.6%	0.6%	-2.5%	-66.9*
Cc1cc(=S)c2cccc(C)c2[nH]1	-4.8%	32.4%[15.4 µM]	5.1%	22.4µM*	-2.5%	19.6
SMILES	Luc counter	gsp ag	gsp antag	RXFP1 agonist	miR-21 reporter	RXFP1 antag
COc1ccccc1N(C(=O)CCl)c1cn(C(C)=O)c2ccccc12	x	-2.5%	-5.6%	0.0%	u	3.0
CN(Cc1ccccc1)C(=O)COC(=O)C1CCN(S(=O)(=O)c2ccc(Cl)c(C(F)(F)F)c2)CC1	x	4.6%[15.4 µM]	-3.8%	-0.1%	x	-96.0*
CC(C)(C)c1cc(-c2csc(Nc3ccccc3)[n+]2Cc2ccc(C(=O)O)cc2)cc(C(C)(C)C)c1O	x	8.0%[15.4 µM]	31.6µM*	2.1%	28.2%	-29.3
CCCCC1=CC2=C(c3ccco3)C(=O)C(C)(OC(=O)c3cccs3)C(=O)C2=CO1 (stereo not drawn)	-1.0%	x	x	x	x	x
O=C(CCS(=O)(=O)c1ccccc1)Nc1nc2cc3c(cc2s1)OCCO3	x	10.6%	-18.4%	2.7%	-26.8%	-19.9
CN(CC(=O)Nc1ccc(F)cc1)C(=O)COC(=O)Cc1c(F)cccc1Cl	x	-34.4%[15.4 µM]	3.3%	1.2%	x	16.0
CC(=O)Nc1ccc(OCc2cccc([N+](=O)[O-])c2)cc1	0.9%	11.4%[15.4 µM]	0.6%	2.5%	-56.8%	16.2
O=C1c2cccc3cccc(c23)C(=O)N1Cc1cccnc1	x	9.2%[15.4 µM]	0.1%	4.1%	-6.6%	-8.4
CCOc1ccc(C2C(=O)N(C3CCCCC3)CC(=O)N2Cc2ccc(F)cc2)cc1OC (stereo not drawn)	x	x	x	0.3%	-5.5%	2.2
O=C(CNC(=O)c1ccccc1F)NCCN1C(=O)S/C(=C\c2ccccc2Cl)C1=O	x	-37.6%	-3.9%	-0.6%	-9.9%	-24.1
CC(=O)NS(=O)(=O)c1ccc(N=c2ssc3c2-c2cc(C)c(C)cc2NC3(C)C)cc1	0.0%	-16.9%[15.4 µM]	14.1µM*	-0.2%	-3.2%	-19.8
CSc1ccc(C(=O)N2CCc3ccc(NC(=O)c4ccccn4)cc3C2)cc1	x	-64.2%	31.6µM*	-1.3%	13.5%	-68.7*
CC(/C=C/c1ccco1)=N/NC(=O)c1ccccc1Cl	-5.6%	-14.9%	-5.7%	3.7%	-34.1%	-6.3
CCCCCOc1ccc(C2SC(=O)NC2=O)cc1OCC (stereo not drawn)	x	x	x	x	x	-32.3
Cc1cccc(CNC(=O)C2CCN(S(=O)(=O)c3ccc4c(c3)CCCN4C(=O)C3CCC3)CC2)c1	x	x	x	-0.7%	23.7%	-16.8
O=C(CCn1c(=S)[nH]c2cc3c(cc2c1=O)OCO3)NCCc1ccccc1Cl	x	-36.5%	x	x	x	-13.3
CCC(=O)C(Cc1ccccc1)(Cc1ccccc1)CC(C)N(C)C (stereo not drawn)	x	x	x	x	x	-11.3
COc1ccccc1N1CCN(CC(O)COc2cc(OC)c(OC)c(OC)c2)CC1 (stereo not drawn)	x	x	x	x	x	7.7
